Source: PubChem BioAssay
ELG1 genotoxic = inducers of genotoxicity in HEK293T ELG1-luciferase cells | HEK293T ELG1-luciferase reporter, luminescence, 16 h | Potency, µM (series often up to 46 µM), for the others: at the highest dose activity change, positive = activation, usual class: activators | 330,000 compounds, 1.3% hits | AID 504466; note: % of control where 0% means no effect; nearly all actives have a fitted effect of over 60% in size
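ELG1-luciferase HEK293T cells, 2,000/well; compound pinned in; 16 hr, 37 °C, 5% CO2; ONE-Glo, 30 min RT; luminescence on CCD imager.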
NPC1 prom act = NPC1 promoter activation | Huh7 NPC1 promoter luciferase reporter, 24 h | Potency, µM (top dose mostly 9.22 µM), without a hit: at the top dose activation, most hits filed as activators | 320,000 compounds, 2.4% hits; note: % of control where 0% means no effect; nearly all actives have a fitted effect of over 60% in size
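Stably transfected Huh7 (NPC1 promoter→luciferase), 1500 cells/well in Opti-MEM + 10% FBS, 2 h settle, then compound 24 h at 37 °C. Luminescence after 10 min with Amplite reagent.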
ELG1 DNA repair = ELG1-dependent DNA repair inhibition; HEK293T ELG1-luciferase reporter, luminescence, 16 h; DNA damage induced by 5-fluorouridine; 330,000 compounds, 2.3% hits; Potency, µM (series often up to 46.1 µM), for inactives: at the top dose activity change, negative = inhibition, usual class: inhibitors; note: % is set by controls: 0 for no effect and ±100 for the full control effect; nearly all actives have a fitted effect of over 55% in size
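5-Fluorouridine DNA damage + compound/DMSO, 2,000 cells/well, 16 h, 37 °C/5% CO2. ONE-Glo, 30 min RT, luminescence. Readout = decrease in reporter signal.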
SMN2 splice up = SMN2 splice variant enhancement | HEK293 SMN2-luciferase splicing reporter, luminescence, 30-36 h | Potency, µM (titrated, usually from 46.1 µM), for the others: top-dose activity change, positive = activation, usual class: activators | 210,000 compounds, 2.8% hits | AID 1458; note: % of control where 0% means no effect; nearly all actives have a fitted effect of over 55% in size
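HEK293 cells carry an SMN2 minigene-luciferase reporter in which exon 7 inclusion puts luciferase in frame. Cells were seeded at 2000 cells/well, attached for 10-12 hours, then exposed to compounds for 30-36 hours at 37C before ONE-Glo luminescence.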
FLuc counter = firefly luciferase modulation, counter-screen for miR-21 project; 360,000 compounds, 6.9% hits; purified FLuc, Km substrates, luminescence inhibition; Potency, µM (titrated, usually from 57.5 µM), without a hit: top-dose activity change, negative = inhibition, actives largely listed as inhibitors; P08659;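 note: plate controls were vehicle for no effect and reference inhibitor for full effect; nearly all actives have a fitted effect of over 55% in size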
Target sequence (P08659 whole entry, looked up): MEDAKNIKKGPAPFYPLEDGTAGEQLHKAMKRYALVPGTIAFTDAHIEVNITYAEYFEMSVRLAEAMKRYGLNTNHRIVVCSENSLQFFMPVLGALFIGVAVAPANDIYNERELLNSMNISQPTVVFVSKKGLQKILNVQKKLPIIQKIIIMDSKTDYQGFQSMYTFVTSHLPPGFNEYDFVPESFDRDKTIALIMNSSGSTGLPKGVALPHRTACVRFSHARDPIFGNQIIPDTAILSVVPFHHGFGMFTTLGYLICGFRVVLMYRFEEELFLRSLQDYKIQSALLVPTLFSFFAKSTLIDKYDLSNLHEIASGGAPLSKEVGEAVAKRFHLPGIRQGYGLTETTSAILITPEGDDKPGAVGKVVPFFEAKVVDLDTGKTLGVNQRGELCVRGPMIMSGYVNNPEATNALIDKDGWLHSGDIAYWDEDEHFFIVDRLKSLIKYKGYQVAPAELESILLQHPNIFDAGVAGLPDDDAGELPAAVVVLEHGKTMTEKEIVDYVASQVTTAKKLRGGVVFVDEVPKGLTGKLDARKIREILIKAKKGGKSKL
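Biochemical qHTS of compounds, final roughly 60 µM downward over six points, against 10 nM purified firefly luciferase using Km concentrations of substrates (10 uM D-luciferin, 10 uM ATP) in Tris acetate pH 7.5 buffer; luminescence output.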
Rab9 promoter act = activators of Rab9 promoter | Huh7 Rab9 promoter-luciferase reporter, luminescence, 24 h | Potency, µM (highest dose often 9.22 µM), for inactives: top-dose activation, negative = inhibition, actives largely listed as activators | 320,000 compounds, 2.8% hits | AID 485297; note: % of control where 0% means no effect; nearly all actives have a fitted effect of over 60% in size
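Steps: seed 1500 Huh7 Rab9-luc cells per well, rest 2 h at 37 °C; add compound in DMSO; incubate 24 h; add luciferase reagent, 10 min ambient; read luminescence.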
* marks the source's active call; other numbers are inactive results; ? = inconclusive; . = no result shown; [ ] = another dose, or the depositor's remark. An excerpt weighted towards active compounds, which were near 9.2% of everything screened. Calls come from the whole dose curve; as a rule, active = well fitted curve in the direction sought with a large enough effect; inconclusive = small, poorly fitted or top-dose-only effect, or another doubt; inactive = no such curve, though single readings can be large; an effect the other way counts as inactive or inconclusive. Potency is the fitted concentration of half-maximal effect.

SMILES	ELG1 genotoxic	NPC1 prom act	ELG1 DNA repair	SMN2 splice up	FLuc counter	Rab9 promoter act
CCC(C)n1c(OC)nc2c1c(=O)n(C)c(=O)n2C (centres undefined)	-8%	0%	-7%	.	2%	1%
O=C1N=C(N2CCCC2)S/C1=C\c1cn[nH]c1-c1ccccc1	10%	14%	-17%	9%	-15%	13%
COC(=O)c1c(C)[nH]c(C(=O)/C=C/c2ccccc2Cl)c1C	18%	2µM*	?	.	?	?
c1ccc(-c2noc(C34CC5CC(CC(C5)C3)C4)n2)nc1	15µM*	?	?	13µM*	11µM*	?
C=CCOn1c(C)c(C(C)=O)c2c3no[n+]([O-])c3ccc21	-12%	1%	?	0%	0%	-5%
COC(=O)c1cc(C#N)c(N2CCN(C)CC2)nc1C	3%	0%	12%	21%	0%	-3%
CC1=C(C(=O)OCc2ccc3c(c2)OCO3)C(c2ccccc2)NC(=O)N1 (centres undefined)	-23%	-2%	2.1µM*	-60%	0%	2%
COc1ccc(CNc2cc(NCCCO)c([N+](=O)[O-])c3nonc23)cc1	-10%	-2%	21µM*	-62%	3%	-7%
Cc1ccccc1NC(=O)c1ccc2c(c1)N(C)CCS2	?	?	?	.	11µM*	?
COc1cccc(CCNC(=O)c2cnc3sc(N4CCCCCC4)nn3c2=O)c1	.	.	.	15%	1%	.
CCCCNc1c(-c2ccc(SC(C)CC)c(OC)c2)nc2ccc(C)cn12 (centres undefined)	-6%	0%	5%	.	8.5µM*	-1%
Cc1cc2c(=O)c(C(=O)c3ccncc3)cn(CC(=O)Nc3cccc(C)c3C)c2cc1C	.	.	.	.	0%	.
CC1=C(C(=O)Nc2cccc(C(=O)NC(C)c3ccccc3)c2)SCCO1 (centres undefined)	-1%	-3%	-11%	.	-17%	-3%
NC(=O)C1(NC(=O)[C@@H]2CC3(CC(c4cccc(NC(=O)[C@@H]5CCC(=O)N5)c4)=NO3)CN2C(=O)c2ccccc2)CC1 (some centres undefined)	0%	2.2µM*	14%	-10%	-2%	6%
COc1cc(/C=C2\CCC(C3CCCC3)C2=O)cc(OC)c1OC (centres undefined)	3%	3%	?	.	?	14%
CC(=O)O/N=C/c1c(N2CCOCC2)n(C)c2ccccc12	-10%	-9%	?	-62%	14%	-5%
CCC(Sc1nc2ccccc2c2nc(-c3ccccc3)nn12)C(=O)Nc1cccc(OC)c1 (centres undefined)	.	.	.	.	-2%	.
CCOc1ccc(N=Cc2c(C)[nH]n(-c3nc4ccccc4[nH]3)c2=O)cc1	3%	25%	?	12%	8.5µM*	?
Cc1ccc(C(=O)Nc2nnc(C)s2)o1	4%	13%	?	0%	-3%	15%
O=C1C=C(c2cccc3c2sc2ccccc23)C[C@@H](c2ccc(F)cc2)C1	-1%	-2%	13µM*	.	6%	-3%
Cc1ccc(OCc2ccc(C(=O)O)o2)cc1C	?	?	?	.	11µM*	?
CCOc1cc(/C=C2\COc3ccccc3C2=O)cc(Br)c1OCC(=O)N(C)C	-10%	-16%	?	.	?	3%
Cc1ccc(/C=c2\sc3nc(-c4cccnc4)nn3c2=O)cc1	9%	9%	16%	17%	4.8µM*	8%
CCOCCCNc1ncnc2c1[nH]c1ccccc12	-1%	1%	15µM*	-60%	?	-9%
O=C(c1ccc(-c2ccc([N+](=O)[O-])cc2Cl)o1)N1CCOCC1	?	28%	?	?	17µM*	?
SMILES	ELG1 genotoxic	NPC1 prom act	ELG1 DNA repair	SMN2 splice up	FLuc counter	Rab9 promoter act
COc1cccc(-c2csc(N3CCN(CC(=O)Nc4ccc5c(c4)OCO5)CC3)n2)c1	-6%	0%	?	-41%	-13%	-2%
O=C(CSc1nncs1)NC(=O)Nc1ccc2c(c1)OCCO2	?	?	?	.	15µM*	3.5µM*
CCc1ccc(NC(=O)CSCc2ccc(C(=O)O)cc2)cc1	-1%	-8%	-2%	.	?	-12%
Cc1cccc(C(=O)N2CCc3cc(-c4csc(NC(=O)CN5CCCC5)n4)ccc32)c1	-23%	-3%	?	.	?	-2%
CCn1c(SCc2cccc(F)c2)nnc1-c1cccnc1	4%	1%	3%	.	4%	6%
C/C(=N\NC(=O)CCC(=O)Nc1ccc(C)c(C)c1)c1cccs1	2%	-12%	2%	6%	0%	-4%
Cc1csc(=S)n1-c1ccccc1	1%	-2%	-8%	19%	4%	-5%
Cc1cccn2c1nc(=S)n2C(=O)c1ccco1	?	?	?	?	0.67µM*	1.4µM*
CCOc1ccc(NC(=S)NCc2nc3ccccc3[nH]2)cc1	6%	-2%	-7%	11%	-10%	-3%
O=C(Nc1ccncc1)c1ccc(Cl)c(Cl)c1	5%	1%	-8%	.	-16%	0%
CC1CCN(c2nc3ccc(C(=O)O)cc3s2)CC1	-23%	-48%	?	-53%	0.21µM*	-49%
COc1ccc(/C=C2\CCC(C3CCCC3)C2=O)c(OC)c1OC (centres undefined)	11%	-4%	21%	.	24µM*	0%[1.84 µM]
COc1ccc(N/C(C)=C2/C(=O)C(=O)N(CCO)C2c2ccc([N+](=O)[O-])cc2)cc1 (centres undefined)	-2%	-5%	-2%	?	-2%	-1%
Cc1cc2cc3c(cc2nc1SCC(=O)N1CCCC1)OCCO3	-4%	1%	?	.	-4%	0%
COc1ccccc1Nc1nc2c(s1)CCC2	16%	28%	?	-16%	15µM*	27%
N#CCCn1c(=O)c(-c2ccc(Cl)cc2)nc2cnc(OCc3ccccc3)nc21	.	.	.	-14%	.	.
COCCNc1oc(-c2ccccc2Cl)nc1C#N	2%	17%	?	0%	19µM*	9%
Cc1cccc(S(=O)(=O)Nc2ccc(-c3cn4ccccc4n3)cc2)c1	10%	27%	25%	?	17µM*	?
CNc1nc(Nc2ccc(Br)cc2)nc(N)c1[N+](=O)[O-]	?	?	?	11%	-4%	3.5µM*
